Sampled rows, rich in hits. Any-hit rate of the full collection: about 21%.
Sm TGR inh – S. mansoni TGR enzyme inhibition; 3% of 360,000 active; purified TGR, DTNB reduction, TNB absorbance 405 nm; Q962Y6; Potency, µM (doses to about 114 µM), inactives show top-dose activity change, negative = inhibition, actives largely listed as inhibitors; AID 485364; further: potency means the concentration at half of the fitted maximal effect; on the % scale 0 is the no-effect control and ±100 the full control effect; nearly all actives have a fitted effect of over 60% in size
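First, TGR (20 nM dispensed) and NADPH were mixed with compound. Second, a 15 min room-temperature incubation followed. Third, further NADPH and then DTNB were added to start the reaction. Finally, TNB absorbance was monitored kinetically.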
Pf growth 96h – P. falciparum growth inhibition at 96 hour, primary screen for plastid delayed-death inhibitors. P. falciparum luciferase reporter growth, 96 h. Potency, µM (titrated, usually from 28.7 µM), without a hit: at the highest dose activity change, negative = inhibition, hits mostly inhibitors. 6.9% of 320,000 active. AID 504834; further: potency means the concentration at half of the fitted maximal effect; on the % scale 0 is the no-effect control and ±100 the full control effect
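P. falciparum expressing integrated firefly luciferase, in erythrocytes at 2% hematocrit, 0.05% parasitemia, incubated with compounds 96 h at 37 C, 5% CO2. Growth inhibition read as loss of luminescence; two-generation exposure targets delayed-death apicoplast inhibitors.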
NS1 function inh – influenza NS1 inhibition | Potency, µM (doses to about 46.1 µM), for inactives: at the top dose activity, positive = more growth | 0.4% of 270,000 active | AID 2326; calls by dose curve; further: potency means the concentration at half of the fitted maximal effect; actives are rising curves; nearly all actives have a fitted effect of over 50% in size
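S. cerevisiae expressing influenza A NS1, grown in glucose, washed, then diluted 1:100 into pH 6.0 -URA galactose medium with 23 nl compound. Growth recovery read as OD600; NS1-free strain serves as control.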
CHX counter – affects cycloheximide protein synthesis inhibition readout, counter-screen; cell reporter, cycloheximide protein synthesis inhibition counterscreen; max response, %; 12% of 300,000 active; in the data active means max response mostly above about 13%, no sharp cut-off; inactive means mostly below about 14%; further: read at 38.3 µM for the half of the compounds with a filed dose; 0% is about no effect
Shiga toxin inh – inhibitors of Shiga toxin in Vero cells; Vero cells, Shiga toxin protein synthesis inhibition reporter; inhibition, % at 38.7 µM; 9.2% of 290,000 active; AID 2315; in the data active means inhibition mostly above about 28%, no sharp cut-off; inactive means mostly below about 43%; further: 0% is about no effect
Pf growth 48h – P. falciparum growth inhibition at 48 hours (one generation) | P. falciparum luciferase growth in erythrocytes, 48 h | 5.9% of 310,000 active | AID 504832 | Potency, µM (titrated, usually from 28.7 µM), without a hit: at the top dose activity change, negative = inhibition, most hits filed as inhibitors; further: potency means the concentration at half of the fitted maximal effect; on the % scale 0 is the no-effect control and ±100 the full control effect
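A one-generation exposure of luciferase-tagged malaria parasites in RPMI 1640/Albumax erythrocyte culture, 37 C and 5% CO2. Inhibition is inferred from decreased luminescence after adding detection reagent.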
* marks the source's active call; other numbers are inactive results; i = inactive; ? = inconclusive; . = not tested or not shown; [ ] = dose if it differs, or a comment. Unless noted, the call rests on the fitted dose curve; in most records, active means well fitted curve in the direction sought with a large enough effect; inconclusive means small, poorly fitted or top-dose-only effect, or another doubt; inactive means no such curve, though single readings can be large; an effect the other way counts as inactive or inconclusive.

SMILES | Sm TGR inh | Pf growth 96h | NS1 function inh | CHX counter | Shiga toxin inh | Pf growth 48h
Cc1ccc(S(=O)(=O)N(C)Cc2ccc(C(=O)NN=C(CC(C)C)CC(C)C)cc2)cc1 | 1% | ? | ? | -3 | 8 | -20%
COc1ccc(C(=O)N/N=C(\C)CC(=O)NC2CCCCC2)c(OC)c1 | -38% | -8% | 10% | 11 | 17 | 10%
CCOC(=O)C(=O)Nc1ccc([N+](=O)[O-])cc1OC | -1% | 93% | -3% | -3 | 24 | 4%
COC(=O)c1ccccc1NC(=O)c1ccc(-c2ccc(Br)cc2)o1 | -22% | ? | 0% | 9 | 8 | .
O=C(N/N=C/c1c[nH]c2ccccc12)c1ccn[nH]1 | 2% | 117% | . | 28* | 46 | 64%
Cc1ccc(CSCC(=O)Nc2ccc(F)cc2)cc1 | -14% | ? | -6% | -2 | 11 | 12%
Fc1ccc(-c2csc(=S)[nH]2)cc1 | -9% | -1% | 5% | 5 | 26 | 33%[5.75 µM]
O=C(Nc1ccc(Cl)cc1)c1ccc2c(=O)n3c(nc2c1)CCCCC3 | 10% | 6% | 9% | 54* | 41* | 6%
CC(=O)N1CCCc2cc(S(=O)(=O)N(C)CC(=O)Nc3ccc(C)cc3C)ccc21 | -1% | . | . | . | . | .
O=C(Nc1ccc2nc3n(c(=O)c2c1)CCCCC3)C(=O)N1CCN(c2ccccc2)CC1 | 0% | ? | 1% | 1 | -3 | 1.3µM*
CCOc1ccc2nc(SCC(=O)NCc3ccco3)sc2c1 | -32% | -6% | -21% | 18* | 45 | 8.3µM*
COc1cc(S(=O)(=O)Nc2cccc(C)c2)ccc1NC(=O)c1cccnc1 | 2% | ? | -6% | -2 | -10 | -12%
COc1ccc(-c2nsc(NC(=O)c3oc4ccccc4c3C)n2)cc1 | 7% | . | . | . | . | .
S=C(Nc1ccccc1)Nc1nc2ccccc2n1CCOc1ccc(Cl)cc1 | -1% | 12µM* | 3% | 9 | 26 | 7.4µM*
N/C(=N\OC(=O)c1cccs1)c1ccc(Cl)cc1 | 11% | 72% | -79% | 55* | 135* | 142%
NC(=O)C1=C[C@H](c2ccc(Br)cc2)C[C@H](OCc2ccc(CO)cc2)O1 | -31% | 20% | 1% | 25* | 56* | 1%
COc1ccc(/C=N/NC(=O)c2cccc(Br)c2)cc1COc1ccccn1 | -3% | 24% | -4% | 14* | 11 | -12%
CC1CCN(Cc2c(C(=O)N/N=C/c3ccc(C(C)C)cc3)nnn2-c2nonc2N)CC1 | -6% | 1.7µM* | -11% | -1 | -7 | ?
Cc1nn(C)c(C)c1-c1c(C#N)c(N)nc2c1CCCCCC2 | 11% | ? | 5% | -7 | -13 | ?
CCOC(=O)c1c(C)[nH]c(C(=O)CC(=O)OC)c1C | . | 16% | -1% | 10 | 41 | 16%
COc1ccc(/C=N/N=C(\N)c2nonc2N)cc1 | 6% | 1.3µM* | . | 15 | 44* | i
CCOC(=O)C(C)Sc1nnc(NC(=O)c2ccc(C)c([N+](=O)[O-])c2)s1 (configuration not stated) | 8% | 15µM* | -24% | -5 | -14 | -3%
Cn1nc(C(=O)Nc2ccc3c(c2)OCCO3)c2ccccc2c1=O | 0% | 28% | . | . | . | 22%
O=C(c1ccccc1)c1ccc(OCC(O)CN2CCOCC2)cc1 (configuration not stated) | . | . | -4% | . | . | .
CC(/C=N/NC(=O)Cn1nccc1C)=C\c1ccc(C(C)C)cc1 | -4% | 3% | -23% | 42* | 43* | 12%
COc1ccc(C(=O)Nc2ccc(C)cn2)cc1S(=O)(=O)N1CCCc2ccccc21 | -1% | ? | . | . | . | 12µM*
Cc1cc(C(=O)Nc2cc(C)n(Cc3ccc(Cl)cc3)n2)no1 | 0% | ? | -9% | 15 | 32 | 0.93µM*
CCc1nnc(NC(=O)CSC(=S)N2CCOCC2)s1 | 3% | -14% | 5% | -1 | -17 | -21%
COc1ccc(CCNC(=O)Cn2nc([N+](=O)[O-])c(Br)c2C)cc1OC | 3% | ? | 5% | -3 | -4 | -27%
